# Source: the supplement of paper PMC11732987, “Enantioselective OTUD7B fragment discovery through chemoproteomics screening and high-throughput optimisation” (Communications Chemistry, 2025)
# Unmarked numbers belong to inactive results.
# Tests used:
# Assay in all cases: log2 ratio of Biotin-Ahx-Ub-VS probe labelling (fragment/DMSO); higher = less target engagement (more negative = stronger competition), active = hit call of the paper (q ≤ 0.05, log2 ratio ≤ -1)
# Settings in all cases: compound concentration: 200 uM; treatment time: 3 h
# USP34 = USP34 (UniProt Q70CQ2)
# Procedure, shortened: (§1)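 In triplicate, 495 µg of HEK293T lysate per sample was incubated with fragment at 200 µM or vehicle for 3 h. Biotin-Ahx-Ub-VS was then added to 0.5 µM final for 1 h, and labelled DUBs were captured with NeutrAvidin, digested with LysC and trypsin, and measured by diaPASEF LC-MS/MS. Data are average log2 fragment/vehicle ratios by unpaired t-test from global-median-normalised Spectronaut label-free quantities, restricted to proteins with ≥2 unique peptides.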
# USP36 = biological target: T1, USP36 (UniProt Q9P275)
# T1 sequence (whole entry): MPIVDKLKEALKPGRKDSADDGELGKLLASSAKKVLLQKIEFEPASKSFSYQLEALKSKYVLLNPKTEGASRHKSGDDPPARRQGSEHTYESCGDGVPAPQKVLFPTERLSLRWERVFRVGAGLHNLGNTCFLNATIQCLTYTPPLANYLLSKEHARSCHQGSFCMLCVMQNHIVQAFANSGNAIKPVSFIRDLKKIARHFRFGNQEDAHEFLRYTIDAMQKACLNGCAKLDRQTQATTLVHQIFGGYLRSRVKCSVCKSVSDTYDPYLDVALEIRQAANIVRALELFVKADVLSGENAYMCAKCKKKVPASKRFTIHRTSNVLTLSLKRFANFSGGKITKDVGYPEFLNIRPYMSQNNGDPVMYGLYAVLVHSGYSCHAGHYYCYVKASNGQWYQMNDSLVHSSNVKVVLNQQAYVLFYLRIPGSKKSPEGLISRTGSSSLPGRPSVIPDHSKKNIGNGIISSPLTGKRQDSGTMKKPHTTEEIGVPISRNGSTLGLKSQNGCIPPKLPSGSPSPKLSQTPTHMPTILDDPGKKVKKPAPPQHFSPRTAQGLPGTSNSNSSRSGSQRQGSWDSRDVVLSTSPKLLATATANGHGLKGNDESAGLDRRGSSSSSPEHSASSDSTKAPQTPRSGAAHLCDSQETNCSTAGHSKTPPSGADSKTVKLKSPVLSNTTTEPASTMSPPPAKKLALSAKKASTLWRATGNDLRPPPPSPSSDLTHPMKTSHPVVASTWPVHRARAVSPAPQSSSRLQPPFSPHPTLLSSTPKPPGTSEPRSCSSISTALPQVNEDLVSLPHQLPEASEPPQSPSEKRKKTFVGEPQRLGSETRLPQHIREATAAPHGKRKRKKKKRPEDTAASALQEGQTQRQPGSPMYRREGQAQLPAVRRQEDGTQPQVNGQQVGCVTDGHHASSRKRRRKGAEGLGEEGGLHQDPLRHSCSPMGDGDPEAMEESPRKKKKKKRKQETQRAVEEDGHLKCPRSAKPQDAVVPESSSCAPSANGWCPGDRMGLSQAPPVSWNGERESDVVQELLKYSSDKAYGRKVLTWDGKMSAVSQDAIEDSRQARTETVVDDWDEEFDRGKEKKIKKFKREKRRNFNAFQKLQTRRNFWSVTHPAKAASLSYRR
# Procedure, shortened: as §1
# USP38 = biological target: T2, USP38 (UniProt Q8NB14)
# T2 sequence (whole entry): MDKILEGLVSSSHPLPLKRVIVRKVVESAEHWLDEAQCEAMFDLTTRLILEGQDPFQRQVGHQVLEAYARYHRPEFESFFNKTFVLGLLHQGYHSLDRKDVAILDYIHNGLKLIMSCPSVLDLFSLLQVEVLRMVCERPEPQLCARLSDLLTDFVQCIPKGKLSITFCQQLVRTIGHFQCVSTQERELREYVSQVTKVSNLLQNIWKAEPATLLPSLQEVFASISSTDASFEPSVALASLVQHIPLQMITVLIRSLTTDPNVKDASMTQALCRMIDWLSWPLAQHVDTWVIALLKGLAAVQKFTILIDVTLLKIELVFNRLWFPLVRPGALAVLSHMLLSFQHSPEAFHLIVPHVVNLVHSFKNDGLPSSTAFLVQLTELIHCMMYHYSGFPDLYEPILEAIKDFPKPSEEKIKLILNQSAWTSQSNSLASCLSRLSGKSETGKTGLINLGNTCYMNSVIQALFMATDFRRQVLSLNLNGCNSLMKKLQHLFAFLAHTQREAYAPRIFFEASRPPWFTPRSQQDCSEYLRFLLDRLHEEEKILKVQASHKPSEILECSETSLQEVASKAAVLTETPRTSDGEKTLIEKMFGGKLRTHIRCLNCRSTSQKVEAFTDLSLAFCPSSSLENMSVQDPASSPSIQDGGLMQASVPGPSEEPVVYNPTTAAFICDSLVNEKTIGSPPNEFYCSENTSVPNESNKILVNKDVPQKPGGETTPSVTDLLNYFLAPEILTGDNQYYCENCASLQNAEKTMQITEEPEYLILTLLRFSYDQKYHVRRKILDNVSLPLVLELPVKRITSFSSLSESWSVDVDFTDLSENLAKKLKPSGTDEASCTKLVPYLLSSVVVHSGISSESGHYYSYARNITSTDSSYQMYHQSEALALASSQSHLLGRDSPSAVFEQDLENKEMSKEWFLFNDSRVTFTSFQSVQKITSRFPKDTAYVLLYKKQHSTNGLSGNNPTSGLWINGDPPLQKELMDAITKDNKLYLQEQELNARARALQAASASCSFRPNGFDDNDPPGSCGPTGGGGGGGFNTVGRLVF
# Procedure, shortened: as §1
# USP39 = biological target: T3, USP39 (UniProt Q53GS9)
# T3 sequence (whole entry): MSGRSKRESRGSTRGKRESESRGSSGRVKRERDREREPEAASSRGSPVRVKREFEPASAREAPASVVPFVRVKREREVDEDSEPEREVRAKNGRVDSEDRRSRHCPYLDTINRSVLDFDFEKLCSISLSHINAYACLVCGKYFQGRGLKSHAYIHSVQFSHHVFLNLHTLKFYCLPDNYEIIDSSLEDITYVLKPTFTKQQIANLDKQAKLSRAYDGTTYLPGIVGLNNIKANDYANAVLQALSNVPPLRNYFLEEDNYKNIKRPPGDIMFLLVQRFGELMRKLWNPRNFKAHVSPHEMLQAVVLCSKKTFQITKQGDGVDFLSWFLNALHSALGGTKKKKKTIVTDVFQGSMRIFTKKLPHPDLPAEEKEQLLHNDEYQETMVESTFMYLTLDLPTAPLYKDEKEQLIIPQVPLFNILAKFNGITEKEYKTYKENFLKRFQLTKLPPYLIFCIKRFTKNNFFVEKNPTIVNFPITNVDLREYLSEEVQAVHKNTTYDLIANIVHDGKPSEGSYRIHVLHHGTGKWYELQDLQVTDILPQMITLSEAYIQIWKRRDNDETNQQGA
# Procedure, shortened: as §1
# USP4 = biological target: T4, USP4 (UniProt Q13107)
# T4 sequence (whole entry): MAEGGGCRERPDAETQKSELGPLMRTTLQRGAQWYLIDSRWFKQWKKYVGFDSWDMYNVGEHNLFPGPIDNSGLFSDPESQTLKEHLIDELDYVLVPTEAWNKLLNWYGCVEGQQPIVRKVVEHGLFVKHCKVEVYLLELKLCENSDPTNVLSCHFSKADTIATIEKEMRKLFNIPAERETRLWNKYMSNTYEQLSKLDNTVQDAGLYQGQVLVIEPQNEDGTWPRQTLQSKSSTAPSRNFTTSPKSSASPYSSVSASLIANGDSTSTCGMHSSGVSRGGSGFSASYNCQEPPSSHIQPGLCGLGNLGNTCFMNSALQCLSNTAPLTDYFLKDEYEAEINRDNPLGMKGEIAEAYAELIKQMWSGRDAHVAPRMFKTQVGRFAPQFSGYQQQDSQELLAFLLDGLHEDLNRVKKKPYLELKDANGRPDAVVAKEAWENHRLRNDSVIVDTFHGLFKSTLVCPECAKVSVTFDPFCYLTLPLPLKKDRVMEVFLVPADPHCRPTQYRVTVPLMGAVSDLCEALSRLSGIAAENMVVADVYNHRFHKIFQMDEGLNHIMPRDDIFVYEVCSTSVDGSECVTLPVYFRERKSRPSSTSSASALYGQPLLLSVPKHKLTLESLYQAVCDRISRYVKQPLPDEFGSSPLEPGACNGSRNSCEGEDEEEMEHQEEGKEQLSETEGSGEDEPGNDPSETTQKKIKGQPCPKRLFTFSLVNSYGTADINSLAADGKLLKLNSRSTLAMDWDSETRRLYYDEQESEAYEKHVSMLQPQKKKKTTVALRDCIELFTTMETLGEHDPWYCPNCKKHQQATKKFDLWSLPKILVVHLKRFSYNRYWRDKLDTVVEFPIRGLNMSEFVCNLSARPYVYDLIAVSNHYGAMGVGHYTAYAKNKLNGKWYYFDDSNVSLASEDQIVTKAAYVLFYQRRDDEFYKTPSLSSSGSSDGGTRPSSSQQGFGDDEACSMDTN
# Procedure, shortened: as §1
# Chain of USP34 (Q70CQ2 whole entry, the tested form may be a part): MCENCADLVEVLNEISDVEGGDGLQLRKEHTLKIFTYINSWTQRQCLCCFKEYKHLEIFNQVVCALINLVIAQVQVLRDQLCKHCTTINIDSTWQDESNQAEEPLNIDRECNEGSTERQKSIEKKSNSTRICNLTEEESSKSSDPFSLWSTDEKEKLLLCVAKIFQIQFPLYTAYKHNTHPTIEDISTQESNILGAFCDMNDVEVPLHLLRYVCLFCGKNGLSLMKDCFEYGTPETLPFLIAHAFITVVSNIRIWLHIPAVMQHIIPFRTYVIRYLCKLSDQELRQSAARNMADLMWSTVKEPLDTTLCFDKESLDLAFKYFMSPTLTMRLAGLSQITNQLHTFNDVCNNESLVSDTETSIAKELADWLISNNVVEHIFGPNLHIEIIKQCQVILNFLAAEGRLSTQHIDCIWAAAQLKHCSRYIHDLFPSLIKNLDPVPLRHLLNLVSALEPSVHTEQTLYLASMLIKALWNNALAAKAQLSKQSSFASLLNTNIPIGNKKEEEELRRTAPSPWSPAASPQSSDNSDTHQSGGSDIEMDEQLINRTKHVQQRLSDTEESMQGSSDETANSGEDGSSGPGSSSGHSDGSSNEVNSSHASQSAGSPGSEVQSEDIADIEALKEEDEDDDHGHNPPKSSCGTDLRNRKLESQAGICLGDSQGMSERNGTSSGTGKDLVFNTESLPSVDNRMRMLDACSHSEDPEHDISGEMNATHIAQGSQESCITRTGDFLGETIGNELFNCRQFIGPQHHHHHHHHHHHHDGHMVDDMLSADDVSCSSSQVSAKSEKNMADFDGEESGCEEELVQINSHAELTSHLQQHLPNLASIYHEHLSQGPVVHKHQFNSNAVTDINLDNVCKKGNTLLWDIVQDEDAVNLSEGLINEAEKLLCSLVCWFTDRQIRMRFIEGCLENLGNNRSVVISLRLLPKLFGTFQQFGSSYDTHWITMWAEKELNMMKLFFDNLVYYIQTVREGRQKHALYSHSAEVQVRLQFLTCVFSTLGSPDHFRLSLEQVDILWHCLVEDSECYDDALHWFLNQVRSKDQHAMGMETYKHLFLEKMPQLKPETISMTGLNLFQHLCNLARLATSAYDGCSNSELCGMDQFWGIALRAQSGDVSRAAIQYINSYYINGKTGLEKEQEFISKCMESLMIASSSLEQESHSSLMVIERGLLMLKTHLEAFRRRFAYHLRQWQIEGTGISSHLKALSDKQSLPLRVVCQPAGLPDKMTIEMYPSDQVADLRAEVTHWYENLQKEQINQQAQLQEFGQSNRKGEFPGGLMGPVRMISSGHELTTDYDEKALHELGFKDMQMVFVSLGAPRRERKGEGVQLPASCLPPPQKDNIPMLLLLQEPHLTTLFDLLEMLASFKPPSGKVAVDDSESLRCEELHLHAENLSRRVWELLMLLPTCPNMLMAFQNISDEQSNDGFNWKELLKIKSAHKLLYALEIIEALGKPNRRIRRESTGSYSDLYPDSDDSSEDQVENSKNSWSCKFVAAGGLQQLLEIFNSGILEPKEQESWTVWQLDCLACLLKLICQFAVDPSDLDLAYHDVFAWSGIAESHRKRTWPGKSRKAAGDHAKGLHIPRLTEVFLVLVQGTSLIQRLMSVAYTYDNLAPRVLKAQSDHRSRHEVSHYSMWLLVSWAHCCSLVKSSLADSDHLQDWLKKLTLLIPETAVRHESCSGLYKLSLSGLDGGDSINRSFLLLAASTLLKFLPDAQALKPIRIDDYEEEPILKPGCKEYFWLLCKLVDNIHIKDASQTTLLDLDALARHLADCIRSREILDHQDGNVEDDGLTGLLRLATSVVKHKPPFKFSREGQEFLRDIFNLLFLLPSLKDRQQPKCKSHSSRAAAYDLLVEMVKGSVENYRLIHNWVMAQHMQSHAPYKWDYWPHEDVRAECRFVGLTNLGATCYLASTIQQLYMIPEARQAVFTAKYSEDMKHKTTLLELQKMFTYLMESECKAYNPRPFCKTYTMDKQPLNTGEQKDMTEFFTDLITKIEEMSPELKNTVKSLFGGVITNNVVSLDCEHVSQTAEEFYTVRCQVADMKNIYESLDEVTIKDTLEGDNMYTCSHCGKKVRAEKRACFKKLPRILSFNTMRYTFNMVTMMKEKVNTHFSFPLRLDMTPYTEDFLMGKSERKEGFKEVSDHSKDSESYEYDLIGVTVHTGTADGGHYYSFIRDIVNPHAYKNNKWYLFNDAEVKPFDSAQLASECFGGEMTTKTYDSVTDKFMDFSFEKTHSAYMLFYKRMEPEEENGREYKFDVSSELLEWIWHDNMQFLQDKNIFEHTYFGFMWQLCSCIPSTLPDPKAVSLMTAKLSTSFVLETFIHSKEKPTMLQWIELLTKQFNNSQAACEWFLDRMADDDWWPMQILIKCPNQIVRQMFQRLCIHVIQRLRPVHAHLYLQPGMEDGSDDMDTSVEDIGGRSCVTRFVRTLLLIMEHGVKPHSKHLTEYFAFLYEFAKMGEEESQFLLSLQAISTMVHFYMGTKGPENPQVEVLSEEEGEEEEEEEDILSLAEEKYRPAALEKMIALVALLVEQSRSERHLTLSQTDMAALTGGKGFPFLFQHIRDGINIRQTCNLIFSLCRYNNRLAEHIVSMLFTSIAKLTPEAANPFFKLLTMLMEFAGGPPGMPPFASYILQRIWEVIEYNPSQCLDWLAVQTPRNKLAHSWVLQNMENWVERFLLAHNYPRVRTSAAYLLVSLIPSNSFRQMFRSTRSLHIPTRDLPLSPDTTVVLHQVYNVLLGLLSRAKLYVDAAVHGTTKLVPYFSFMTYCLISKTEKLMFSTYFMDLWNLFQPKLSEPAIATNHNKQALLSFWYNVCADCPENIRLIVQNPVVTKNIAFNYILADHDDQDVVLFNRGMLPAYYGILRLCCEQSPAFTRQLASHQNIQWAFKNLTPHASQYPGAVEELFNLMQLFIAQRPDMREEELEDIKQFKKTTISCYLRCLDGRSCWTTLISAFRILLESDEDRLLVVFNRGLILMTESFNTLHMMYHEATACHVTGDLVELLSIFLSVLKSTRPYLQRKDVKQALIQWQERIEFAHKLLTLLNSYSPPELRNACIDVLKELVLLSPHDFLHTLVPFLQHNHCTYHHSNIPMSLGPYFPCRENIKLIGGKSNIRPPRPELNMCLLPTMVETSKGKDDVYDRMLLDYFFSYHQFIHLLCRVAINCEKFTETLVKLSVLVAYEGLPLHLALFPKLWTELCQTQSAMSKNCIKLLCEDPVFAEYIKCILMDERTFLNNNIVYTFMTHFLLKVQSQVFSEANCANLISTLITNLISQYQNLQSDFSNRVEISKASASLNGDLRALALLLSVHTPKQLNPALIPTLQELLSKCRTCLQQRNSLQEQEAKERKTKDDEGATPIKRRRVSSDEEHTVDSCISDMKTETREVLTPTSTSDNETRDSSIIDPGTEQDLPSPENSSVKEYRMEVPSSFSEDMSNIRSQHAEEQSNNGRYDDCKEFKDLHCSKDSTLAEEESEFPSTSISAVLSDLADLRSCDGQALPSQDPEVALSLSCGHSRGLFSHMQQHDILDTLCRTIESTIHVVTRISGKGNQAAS
smiles,measurement,setting,value
O=C(CCl)N1CC=C(c2c[nH]c3ccccc23)CC1,log2 ratio of Biotin-Ahx-Ub-VS probe labelling,USP34,-0.9
same,log2 ratio of Biotin-Ahx-Ub-VS probe labelling,USP36,0.0858
same,log2 ratio of Biotin-Ahx-Ub-VS probe labelling,USP38,-0.476
same,log2 ratio of Biotin-Ahx-Ub-VS probe labelling,USP39,0.536
same,log2 ratio of Biotin-Ahx-Ub-VS probe labelling,USP4,-1.2 (active)
